Structures are written as SMILES.

Experiment [1] addresses Serine/threonine-protein kinase MARK2 (Homo sapiens) (UniProt Q7KZI7). Particulars: at 1 µM.
Experiment [2] concerns the target PAS domain-containing serine/threonine-protein kinase (Homo sapiens) (UniProt Q96RG2). As to conditions: at 0.1 µM.
Experiment [3] has the same target. Particulars: at 1 µM.
Experiment [4] deals with Phosphorylase b kinase gamma catalytic chain, skeletal muscle/heart isoform (Homo sapiens) (UniProt Q16816). As to conditions: at 0.1 µM.
Phosphorylase b kinase gamma catalytic chain, skeletal muscle/heart isoform (Homo sapiens), sequence (Q16816 whole entry, looked up, canonical isoform): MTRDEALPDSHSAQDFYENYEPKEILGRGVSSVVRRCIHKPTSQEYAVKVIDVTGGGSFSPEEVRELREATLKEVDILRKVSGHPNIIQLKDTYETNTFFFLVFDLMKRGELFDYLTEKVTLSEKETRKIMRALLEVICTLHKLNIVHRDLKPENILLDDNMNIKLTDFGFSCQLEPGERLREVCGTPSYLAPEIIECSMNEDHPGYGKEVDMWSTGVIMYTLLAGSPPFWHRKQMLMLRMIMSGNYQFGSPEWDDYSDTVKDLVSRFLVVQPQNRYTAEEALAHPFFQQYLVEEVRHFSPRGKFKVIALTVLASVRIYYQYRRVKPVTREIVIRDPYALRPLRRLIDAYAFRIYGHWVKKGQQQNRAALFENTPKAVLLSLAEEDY
Experiment [5] shares this target. As to conditions: at 1 µM.
For experiment [6], the target named is T1, Phosphorylase b kinase gamma catalytic chain, liver/testis isoform (Homo sapiens) (UniProt P15735).
T1 sequence (whole entry): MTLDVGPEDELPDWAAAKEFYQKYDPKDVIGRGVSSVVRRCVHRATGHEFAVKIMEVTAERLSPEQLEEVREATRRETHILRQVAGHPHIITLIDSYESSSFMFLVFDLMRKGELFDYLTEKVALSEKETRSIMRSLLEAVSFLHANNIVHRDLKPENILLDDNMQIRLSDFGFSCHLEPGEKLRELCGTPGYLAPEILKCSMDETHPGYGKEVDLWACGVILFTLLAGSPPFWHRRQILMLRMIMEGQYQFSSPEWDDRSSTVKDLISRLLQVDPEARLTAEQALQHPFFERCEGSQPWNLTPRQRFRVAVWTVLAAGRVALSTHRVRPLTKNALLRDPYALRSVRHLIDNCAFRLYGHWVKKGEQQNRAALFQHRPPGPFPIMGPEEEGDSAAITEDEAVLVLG
Particulars: at 0.1 µM.

Experiment [7] concerns the target T1, Phosphorylase b kinase gamma catalytic chain, liver/testis isoform (Homo sapiens). Particulars: at 1 µM.
For experiment [8], the target named is Serine/threonine-protein kinase pim-1 (Homo sapiens) (UniProt P11309). As to conditions: at 0.1 µM.
Serine/threonine-protein kinase pim-1 (Homo sapiens), sequence (P11309 whole entry, looked up): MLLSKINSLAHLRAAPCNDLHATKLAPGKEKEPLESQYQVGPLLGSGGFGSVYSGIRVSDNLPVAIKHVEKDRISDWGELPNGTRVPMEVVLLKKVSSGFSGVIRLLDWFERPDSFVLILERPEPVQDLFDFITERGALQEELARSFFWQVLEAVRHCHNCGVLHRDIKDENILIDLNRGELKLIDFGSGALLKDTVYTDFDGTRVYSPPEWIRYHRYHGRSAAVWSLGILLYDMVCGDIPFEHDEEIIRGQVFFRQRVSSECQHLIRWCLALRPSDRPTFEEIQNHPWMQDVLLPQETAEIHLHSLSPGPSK
Experiment [9] has the same target. As to conditions: at 1 µM.
Experiment [10] deals with Serine/threonine-protein kinase pim-2 (Homo sapiens) (UniProt Q9P1W9). As to conditions: at 0.1 µM.
Serine/threonine-protein kinase pim-2 (Homo sapiens), sequence (Q9P1W9 whole entry, looked up): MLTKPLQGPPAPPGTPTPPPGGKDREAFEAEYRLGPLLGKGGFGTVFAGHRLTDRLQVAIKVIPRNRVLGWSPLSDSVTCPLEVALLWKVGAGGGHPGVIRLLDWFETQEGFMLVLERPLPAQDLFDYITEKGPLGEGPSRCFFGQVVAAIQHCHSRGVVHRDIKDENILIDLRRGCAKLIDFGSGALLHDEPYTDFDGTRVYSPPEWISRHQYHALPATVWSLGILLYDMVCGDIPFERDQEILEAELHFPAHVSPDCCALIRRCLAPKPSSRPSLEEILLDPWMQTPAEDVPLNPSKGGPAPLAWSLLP
For experiment [11] the target is unchanged. Particulars: at 1 µM.
Experiment [12] addresses Serine/threonine-protein kinase pim-3 (Homo sapiens) (UniProt Q86V86). As to conditions: at 0.1 µM.
Experiment [13] has the same target. As to conditions: at 1 µM.
Experiment [14] addresses T2, MAP kinase-activated protein kinase 5 (Homo sapiens) (UniProt Q8IW41).
T2 sequence (whole entry): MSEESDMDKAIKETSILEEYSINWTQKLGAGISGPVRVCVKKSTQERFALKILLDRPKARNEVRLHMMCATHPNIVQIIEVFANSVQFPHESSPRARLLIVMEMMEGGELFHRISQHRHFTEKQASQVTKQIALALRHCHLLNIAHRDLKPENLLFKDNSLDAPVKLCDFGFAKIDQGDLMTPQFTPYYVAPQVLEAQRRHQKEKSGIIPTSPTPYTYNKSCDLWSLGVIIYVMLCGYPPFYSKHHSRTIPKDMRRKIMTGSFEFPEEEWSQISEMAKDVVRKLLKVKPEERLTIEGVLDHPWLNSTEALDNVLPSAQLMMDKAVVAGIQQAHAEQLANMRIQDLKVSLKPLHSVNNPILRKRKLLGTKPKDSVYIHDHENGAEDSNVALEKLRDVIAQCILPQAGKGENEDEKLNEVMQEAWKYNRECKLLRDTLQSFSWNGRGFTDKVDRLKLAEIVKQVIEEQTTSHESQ
Particulars: at 0.1 µM.

Experiment [15] has as its target T2, MAP kinase-activated protein kinase 5 (Homo sapiens). As to conditions: at 1 µM.
Experiment [16] has as its target Serine/threonine-protein kinase SIK1 (Homo sapiens) (UniProt P57059). Particulars: at 0.1 µM.
Experiment [17] has the same target. As to conditions: at 1 µM.
Experiment [18] addresses Serine/threonine-protein kinase SIK2 (Homo sapiens) (UniProt Q9H0K1). As to conditions: at 0.1 µM.
For experiment [19] the target is unchanged. Particulars: at 1 µM.
Experiment [20] has as its target T3, Serine/threonine-protein kinase TBK1 (Homo sapiens) (UniProt Q9UHD2).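 Note: values are the mean TBK1 inhibition, taken from the GSK PKIS screening data.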
T3 sequence (whole entry): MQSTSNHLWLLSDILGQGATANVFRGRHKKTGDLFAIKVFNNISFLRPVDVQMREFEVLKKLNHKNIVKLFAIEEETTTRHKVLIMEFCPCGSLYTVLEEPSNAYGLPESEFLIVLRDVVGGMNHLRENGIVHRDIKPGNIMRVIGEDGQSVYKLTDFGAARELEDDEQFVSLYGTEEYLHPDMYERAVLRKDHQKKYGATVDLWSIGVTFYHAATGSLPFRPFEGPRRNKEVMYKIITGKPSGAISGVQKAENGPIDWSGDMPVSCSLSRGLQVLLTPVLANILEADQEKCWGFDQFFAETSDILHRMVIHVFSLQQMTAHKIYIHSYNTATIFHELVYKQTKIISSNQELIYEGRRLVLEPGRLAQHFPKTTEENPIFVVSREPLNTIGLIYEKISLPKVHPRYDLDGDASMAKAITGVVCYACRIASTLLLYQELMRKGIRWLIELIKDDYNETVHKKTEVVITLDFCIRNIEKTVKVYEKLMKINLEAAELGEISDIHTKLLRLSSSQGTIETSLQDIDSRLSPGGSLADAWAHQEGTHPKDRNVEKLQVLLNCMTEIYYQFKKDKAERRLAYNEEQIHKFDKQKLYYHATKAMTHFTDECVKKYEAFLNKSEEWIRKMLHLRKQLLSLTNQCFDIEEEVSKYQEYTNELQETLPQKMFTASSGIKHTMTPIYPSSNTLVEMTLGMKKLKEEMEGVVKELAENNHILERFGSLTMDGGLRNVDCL
As to conditions: at 0.1 µM.

Serine/threonine-protein kinase SIK1 (Homo sapiens), sequence (P57059 whole entry): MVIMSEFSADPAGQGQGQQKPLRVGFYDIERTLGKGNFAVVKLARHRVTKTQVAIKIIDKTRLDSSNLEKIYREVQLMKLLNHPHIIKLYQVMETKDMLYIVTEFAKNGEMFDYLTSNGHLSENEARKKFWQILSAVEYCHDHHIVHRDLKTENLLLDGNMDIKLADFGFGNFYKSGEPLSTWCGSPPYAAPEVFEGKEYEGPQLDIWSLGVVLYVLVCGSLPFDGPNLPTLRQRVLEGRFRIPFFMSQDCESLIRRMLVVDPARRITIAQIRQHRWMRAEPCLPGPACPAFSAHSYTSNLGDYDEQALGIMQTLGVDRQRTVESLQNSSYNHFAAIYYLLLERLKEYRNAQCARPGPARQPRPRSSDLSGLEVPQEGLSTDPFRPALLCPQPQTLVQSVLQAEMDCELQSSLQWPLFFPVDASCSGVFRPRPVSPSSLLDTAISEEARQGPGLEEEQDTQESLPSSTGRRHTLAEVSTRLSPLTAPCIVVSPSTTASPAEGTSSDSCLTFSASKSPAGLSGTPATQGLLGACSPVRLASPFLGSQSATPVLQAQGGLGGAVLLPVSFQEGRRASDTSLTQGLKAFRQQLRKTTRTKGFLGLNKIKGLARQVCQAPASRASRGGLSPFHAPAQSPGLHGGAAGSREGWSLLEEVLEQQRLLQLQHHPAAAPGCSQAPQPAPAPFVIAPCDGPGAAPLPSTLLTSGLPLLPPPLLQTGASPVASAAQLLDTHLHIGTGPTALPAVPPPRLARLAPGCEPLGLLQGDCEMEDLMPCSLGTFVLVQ
Serine/threonine-protein kinase SIK2 (Homo sapiens), sequence (Q9H0K1 whole entry, looked up): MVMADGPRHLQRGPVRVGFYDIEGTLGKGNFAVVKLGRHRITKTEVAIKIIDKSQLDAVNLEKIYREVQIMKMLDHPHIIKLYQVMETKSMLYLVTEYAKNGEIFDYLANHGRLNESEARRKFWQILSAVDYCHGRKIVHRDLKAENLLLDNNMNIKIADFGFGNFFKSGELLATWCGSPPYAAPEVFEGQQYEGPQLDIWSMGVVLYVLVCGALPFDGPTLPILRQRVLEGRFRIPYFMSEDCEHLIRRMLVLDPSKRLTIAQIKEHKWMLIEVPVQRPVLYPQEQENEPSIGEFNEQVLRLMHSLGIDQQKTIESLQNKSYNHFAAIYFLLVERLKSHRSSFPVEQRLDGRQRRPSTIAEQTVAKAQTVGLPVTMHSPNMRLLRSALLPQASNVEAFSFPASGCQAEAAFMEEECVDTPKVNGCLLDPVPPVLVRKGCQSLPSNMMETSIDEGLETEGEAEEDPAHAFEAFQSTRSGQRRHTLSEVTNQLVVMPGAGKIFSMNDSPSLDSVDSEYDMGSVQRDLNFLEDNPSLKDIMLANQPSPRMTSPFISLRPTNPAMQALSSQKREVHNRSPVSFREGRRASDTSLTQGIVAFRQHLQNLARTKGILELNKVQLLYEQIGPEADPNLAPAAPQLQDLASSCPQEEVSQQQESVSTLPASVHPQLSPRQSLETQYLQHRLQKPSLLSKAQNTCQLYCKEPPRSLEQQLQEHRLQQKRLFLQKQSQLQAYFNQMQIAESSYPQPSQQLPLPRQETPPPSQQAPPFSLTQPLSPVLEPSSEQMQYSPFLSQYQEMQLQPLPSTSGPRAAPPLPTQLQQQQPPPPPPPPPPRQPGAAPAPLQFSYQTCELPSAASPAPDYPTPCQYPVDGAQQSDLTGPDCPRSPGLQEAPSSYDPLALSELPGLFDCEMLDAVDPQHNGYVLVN
PAS domain-containing serine/threonine-protein kinase (Homo sapiens), sequence (Q96RG2 whole entry, the tested form may be a part): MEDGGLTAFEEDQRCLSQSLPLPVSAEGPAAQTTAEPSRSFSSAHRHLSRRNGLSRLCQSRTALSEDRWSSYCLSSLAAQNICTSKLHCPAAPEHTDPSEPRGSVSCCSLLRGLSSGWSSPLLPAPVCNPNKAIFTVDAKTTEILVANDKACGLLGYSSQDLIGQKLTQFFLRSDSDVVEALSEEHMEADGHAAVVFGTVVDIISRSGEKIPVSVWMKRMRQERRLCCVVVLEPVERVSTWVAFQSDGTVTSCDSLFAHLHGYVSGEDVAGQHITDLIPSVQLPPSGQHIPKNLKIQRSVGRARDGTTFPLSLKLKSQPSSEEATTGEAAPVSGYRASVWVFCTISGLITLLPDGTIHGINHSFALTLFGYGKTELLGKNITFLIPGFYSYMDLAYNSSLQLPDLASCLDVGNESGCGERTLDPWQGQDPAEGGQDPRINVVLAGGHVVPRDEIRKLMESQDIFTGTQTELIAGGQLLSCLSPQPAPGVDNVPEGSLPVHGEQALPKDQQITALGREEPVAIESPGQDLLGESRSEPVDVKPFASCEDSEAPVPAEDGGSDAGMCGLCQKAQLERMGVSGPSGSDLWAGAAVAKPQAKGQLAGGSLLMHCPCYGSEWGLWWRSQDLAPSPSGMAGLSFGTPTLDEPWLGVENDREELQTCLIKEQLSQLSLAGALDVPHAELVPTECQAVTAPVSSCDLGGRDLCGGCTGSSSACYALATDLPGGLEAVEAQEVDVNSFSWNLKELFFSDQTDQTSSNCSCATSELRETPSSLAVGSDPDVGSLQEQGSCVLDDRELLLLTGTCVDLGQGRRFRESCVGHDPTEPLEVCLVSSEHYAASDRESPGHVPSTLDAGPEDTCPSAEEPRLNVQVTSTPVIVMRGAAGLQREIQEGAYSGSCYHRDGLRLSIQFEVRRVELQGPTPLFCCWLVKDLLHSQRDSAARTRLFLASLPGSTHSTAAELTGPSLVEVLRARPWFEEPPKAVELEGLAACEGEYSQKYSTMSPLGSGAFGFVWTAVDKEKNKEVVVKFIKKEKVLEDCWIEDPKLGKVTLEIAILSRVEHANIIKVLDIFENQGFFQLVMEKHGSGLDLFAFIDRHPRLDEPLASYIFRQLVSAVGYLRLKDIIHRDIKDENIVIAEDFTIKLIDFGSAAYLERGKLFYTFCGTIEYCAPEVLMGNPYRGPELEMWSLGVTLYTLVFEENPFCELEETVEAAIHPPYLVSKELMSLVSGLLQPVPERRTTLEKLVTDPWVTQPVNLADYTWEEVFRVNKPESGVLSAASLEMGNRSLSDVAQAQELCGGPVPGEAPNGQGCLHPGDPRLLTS
Serine/threonine-protein kinase MARK2 (Homo sapiens), sequence (Q7KZI7 whole entry, the tested form may be a part): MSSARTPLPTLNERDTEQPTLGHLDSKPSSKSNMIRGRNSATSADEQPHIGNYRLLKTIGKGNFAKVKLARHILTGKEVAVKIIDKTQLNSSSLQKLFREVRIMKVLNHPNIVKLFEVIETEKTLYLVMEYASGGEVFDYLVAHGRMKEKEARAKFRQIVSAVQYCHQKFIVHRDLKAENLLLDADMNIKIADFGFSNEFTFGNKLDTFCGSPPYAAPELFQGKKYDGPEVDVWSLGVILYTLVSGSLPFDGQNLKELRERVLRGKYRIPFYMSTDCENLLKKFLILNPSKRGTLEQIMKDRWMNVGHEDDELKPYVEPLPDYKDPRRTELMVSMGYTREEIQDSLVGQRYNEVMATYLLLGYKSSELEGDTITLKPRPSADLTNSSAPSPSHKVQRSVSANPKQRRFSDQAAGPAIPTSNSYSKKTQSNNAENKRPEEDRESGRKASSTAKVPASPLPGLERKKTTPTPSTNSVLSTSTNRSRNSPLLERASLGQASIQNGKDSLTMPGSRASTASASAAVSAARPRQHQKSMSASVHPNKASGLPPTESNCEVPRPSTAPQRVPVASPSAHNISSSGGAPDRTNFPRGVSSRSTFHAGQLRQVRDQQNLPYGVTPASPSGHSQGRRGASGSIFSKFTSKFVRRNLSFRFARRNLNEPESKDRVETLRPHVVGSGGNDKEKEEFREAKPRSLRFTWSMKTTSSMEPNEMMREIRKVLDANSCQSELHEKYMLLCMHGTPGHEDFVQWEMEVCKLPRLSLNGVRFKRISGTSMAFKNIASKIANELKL

Regarding `CN(C)C(=O)O[C@H]1CN[C@H](C#Cc2cc3ncnc(Nc4ccc(OCc5cccc(F)c5)c(Cl)c4)c3s2)C1`, the inhibition – broadly, the relative decrease from the control value, in per cent – in [1] was 1.09%; in experiment [2], 0.16%; in [3], -0.64%; in [4], 2.62%; in experiment [5], 2.71%; in experiment [6] it was 2.94%. The inhibition is -0.02% in [7]; -0.09% in experiment [8]; 0.1% in [9]; 0.57% in [10]; 0.45% in experiment [11]; -0.1% in experiment [12]. Besides, the inhibition in experiment [13] is -1.11%; in experiment [14] it was 0.7%; in experiment [15], -0.94%; in experiment [16], 4.32%; in [17], 5.89%; in experiment [18], 11.5%. Besides, the inhibition in experiment [19] was 12.2%; in [20] it was -0.37%.

For the compound `Nc1nccc(-c2c(-c3ccc(F)cc3)ncn2CCCN2CCOCC2)n1`, the inhibition was 1.26% in experiment [1]; -0.18% in experiment [2]; 0.84% in [3]; 5.3% in experiment [4]; 5.42% in [5]; 3.78% in [6]. Further, the inhibition in experiment [7] amounted to 4.82%; in experiment [8], 1.45%; in [9], 0.82%; in experiment [10] it was 0.76%; in experiment [11], 1.68%; in experiment [12] it was 2.11%. Moreover, the inhibition in experiment [13] came to 1.36%; in experiment [14] it was 1.45%; in experiment [15], 4.08%; in experiment [16], 2.84%; in experiment [17] it was 6.36%; in experiment [18], 7.84%. Further, the values for the inhibition in experiment [19] and in experiment [20] were 11.6% and 0.96%, respectively.

`CN(C)c1cc2c(Nc3ccc4c(cnn4Cc4ccccc4)c3)ncnc2cn1`: the inhibition in [1] is 0.46%; in experiment [2] it was 0.31%; in experiment [3], -1.1%; in experiment [4], 2.72%; in [5], 4.62%; in experiment [6], 3.31%. The inhibition in [7] was 1.97%; in experiment [8], -0.22%; in experiment [9] it was 1.78%; in [10], -0.29%; in experiment [11], 0.31%; in [12], -0.8%. The inhibition in [13] was determined as 0.43%; in experiment [14], 0.61%; in experiment [15], 0.28%; in [16] it was 3.9%; in experiment [17] it was 4.59%; in [18], 2.41%. The results for the inhibition in experiment [19] and in experiment [20] were 4.92% and 1.07%, respectively.

As for `CS(=O)(=O)Nc1cccc(-c2ccc3c(NC(=O)C4CC4)n[nH]c3c2)c1`, the inhibition is 2.88% in experiment [1]; 0.72% in experiment [2]; -0.4% in [3]; 3.02% in [4]; 6.04% in experiment [5]; 2.36% in experiment [6]. The inhibition in experiment [7] was -0.09%; in experiment [8], 0.69%; in experiment [9], 0.43%; in experiment [10], 0.5%; in experiment [11], 1.38%; in experiment [12], -0.62%. For the same compound, the inhibition was -2.53% in experiment [13]; 0.1% in [14]; -1.16% in [15]; -0.72% in experiment [16]; 5.25% in experiment [17]; -2.65% in experiment [18]. For the same compound, the inhibition in experiment [19] is 9.32%; in [20] it was -0.1%.

Turning to `Cc1ccc2c(-c3ccnc(Nc4ccc5c(c4)OCCO5)n3)c(-c3ccc(C(F)(F)F)cc3)nn2n1`, the inhibition in experiment [1] amounted to 2.02%; in experiment [2], 1.16%; in [3] it was 1.48%; in [4] it was 3.21%; in experiment [5], 1.99%; in [6], 1.58%. The inhibition in experiment [7] is 1.14%; in [8] it was -0.32%; in experiment [9], 0.3%; in [10] it was 0.44%; in [11], 1.63%; in [12], 0.32%. In addition, the inhibition in [13] was 0.77%; in [14] it was 0.37%; in experiment [15], 0.83%; in experiment [16], 0.02%; in [17], -0.13%; in [18], 10.8%. Also, the inhibition in [19] came out at 0.48%; in [20], 0.84%.

In the case of `COc1cc(/C=N/Nc2ncnc3c2cnn3C(C)C)ccc1O`, the inhibition is 1.32% in experiment [1]; -0.76% in [2]; -1.33% in [3]; 2.28% in experiment [4]; 5.02% in [5]; -0.14% in experiment [6]. The inhibition in experiment [7] was found to be 1.57%; in [8], 0.52%; in experiment [9] it was 2.04%; in experiment [10], 0.9%; in [11], 4.35%; in experiment [12], 1.2%. The inhibition in [13] was 7.74%; in experiment [14], 0.1%; in experiment [15], 0.02%; in experiment [16], 2.84%; in experiment [17] it was 14.5%; in [18], 2.78%. The inhibition in experiment [19] amounted to 23.1%; in experiment [20], 2.37%.

The values above are taken from ChEMBL document CHEMBL1961873, “Compounds: GSK PKIS; Assays: Nanosyn kinase panel” (2012).
